Test results published in PubChem BioAssay (EPA / NIEHS).
The source made the active and inactive calls. Rule for the calls: active = hit-call score of the fitted dose curve at least 0.9, where 1 is the maximum; inactive = score below 0.9.

Each molecule was assayed on Cytochrome P450 (CYP2B6), CYP2B6 (gene 1555) (assay: LTEA_HepaRG_CYP2B6: Life Technologies and Expression Analysis (LTEA) Assay for Cytochrome P450 (CYP2B6) using HepaRG (AID 2283481)). Details: mRNA level, 48 h; actives raise or lower the signal.
Experimental: LTEA_HepaRG is a cell based, multiplexed-readout assay that uses HepaRG, a human liver cell line, with measurements taken at 48 hours after chemical dosing on a 96-well plate.LTEA_HepaRG_CYP2B6 is one of 102 assay component(s) measured in the LTEA HepaRG cell culture assay. It is a marker of NR mediated metabolism.Data from the assay component LTEA_HepaRG_CYP2B6 was analyzed into 1 endpoint. This assay endpoint, LTEA_HepaRG_CYP2B6, was analyzed with bidirectional fitting relative to DMSO as the negative control and baseline of activity. Using a type of inducible reporter, measures of mRNA induction for gain or loss-of-signal activity can be used to understand regulation of transcription factor activity. To generalize the intended target to other relatable targets, this assay endpoint is annotated to the cyp intended target family, where the subfamily is xenobiotic metabolism.
A total of 1060 chemcials from the ToxCast library were tested in eight-point concentration-response experiments. Cell culture and cytotoxicity assays were conducted at Thermo Fisher Scientific's Custom Services facility (Madison, WI). A single lot of human HepaRG cells (Thermo Fisher Scientific, Frederick, MD) was used for the cell culture experiments. 96-well format collagen type I coated plates of human HepaRG cells were prepared using established methods. Briefly, cryopreserved HepaRG cells were thawed, plated at a density of approximately 100,000 cells/well in HepaRG Thaw, Plate, and General Purpose media (HPRG770, Thermo Fisher Scientific), and incubated for 48 hours. 0.5% DMSO was selected as vehicle control to balance the requisite need of DMSO in HepaRG cultures to maintain differentiation (for example, baseline metabolism, proportions of hepatocytes vs. cholangiocytes), while enabling further hepatic receptor pathway activation (for example, PXR and CAR) in response to chemical exposure. 48 hours after plating, the culture medium was replaced with HepaRG Serum-Free Incudtion Media. Cells were exposed to each test chemical in duplicate and maintained in CO2 incubators for another 48 hours. Chemical plates were thawed to room temperature and 200x concentrations of treatment groups were prepared. 8-point conentration-reponse curves were made with the highest exposure at 100 uM, followed by half-log dilutions, all in 0.5% DMSO. Each test plate contained variouse controls, induction positive controls (1mM phenobarbital), cytotoxicity positive controls ([…] aflatoxin B1), vehicle controls (0.5% DMSO), and total lysis controls (0.5% DMSO). Cell morphology images were taken using an Essen IncuCyte FLR automated microscope, with six 96-well plates imaged in about 24 minutes. Images were captured and exported and JPEG files. Spent culture media was transfered to black-well plates for the LDH assay, and remaining media was sorted at -80 C for later use. Cells were treated with RLT buffer and frozen until shipped for gene expression analysis. Total RNA was isolated from the cell suspension in 75 uL of Buffer RLT (Qiagen, Germantown, MD 20874) by Quintiles/Expression Analysis (Durham, NC) using a custom isolation procedure. Total RNA from each plate well was transferred to a preamplification plate. Fluidigm's 96.96 Dynamic ArrayTM (Fluidigm, Amsterdam, the Netherlands) technology was used for gene expression analyses by quantitative reverse transcription polymerase chain reaction (qRT-PCR, performed by Quintiles/Expression Analysis, Durham, NC)89. Standard TaqManTM Assays (Applied Biosystems/ThermoFisher Scientific, Foster City, CA) were used to assess the expression of 93 genes selected based on their selectivity and sensitivity to important hepatic receptors known to be modulated by environmental chemicals; importance in human hepatocyte functionality; and hepatotoxicity. […]

| Structure (SMILES) | outcome | AC50 |
| --- | --- | --- |
| Cc1cccc(C)c1O | inactive | – |
| CCCCCCCCCCCCCCCC | inactive | – |
| CCCCCCCCCCCCCO | inactive | – |
| C=CCOC(=O)c1ccccc1C(=O)OCC=C | inactive | – |
| Cc1ccc(C(C)C)c(O)c1 | inactive | – |
| Cc1c(C(=O)O)c(O)cc2c1C(=O)c1c(O)c([C@@H]3O[C@H](CO)[C@@H](O)[C@H](O)[C@H]3O)c(O)c(O)c1C2=O | inactive | – |
| Cc1nc(-c2ccc3c(c2)CCN(CCC2CCC(NC(=O)/C=C/c4ccc(F)cc4)CC2)CC3)no1 (stereo not given) | inactive | – |
| CNC(=O)[C@H]1O[C@@H](n2cnc3c(NCc4cc(Cl)ccc4OCc4cc(C)no4)ncnc32)[C@H](O)[C@@H]1N | inactive | – |
| Nc1ccc2c(c1)C(=O)c1ccccc1C2=O | – | 11.3 µM (active) |
| CN1CCCC1=O | inactive | – |
| CCCCCCCCCCC | inactive | – |
| Cc1ccc(C)c(C)c1 | inactive | – |
| CC(CO)OC(C)CO (stereo not given) (tested in a mixture with another compound) | inactive | – |
| Nc1nc(N)c2nc(CNc3ccc(C(=O)N[C@@H](CCC(=O)O)C(=O)O)cc3)cnc2n1 | inactive | – |
| COC(=O)c1ccc(O)cc1 | inactive | – |
| CN1CCN(Cc2cc(-c3ccc4[nH]c(=O)oc4c3)co2)[C@@H](c2ccc(F)cc2)C1 | – | 86.7 µM (active) |
| CN[C@H]1CC[C@@H](c2ccc(Cl)c(Cl)c2)c2ccc(S(N)(=O)=O)cc21 | – | 11.4 µM (active) |
| Clc1cc(Cl)c(Cl)cc1Cl | inactive | – |
| Cc1oc(-c2ccccc2)nc1CCOc1cccc2c1ccn2CCC(=O)O | – | 88.5 µM (active) |
| C1CCC(SSC2CCCCC2)CC1 | inactive | – |

| Structure (SMILES) | outcome | AC50 |
| --- | --- | --- |
| Oc1ccc2c(c1)OC[C@@H](N1CCC(O)(c3ccc(F)cc3)CC1)[C@H]2O | inactive | – |
| Cc1cc(=O)[nH]c(=S)[nH]1 | inactive | – |
| CC=Cc1ccc(O)c(OC)c1 | inactive | – |
| Cc1ccc(N(C)C)cc1 | – | 50 µM (active) |
| COc1cc(S(=O)(=O)O)c(C)cc1N=Nc1c(O)ccc2cc(S(=O)(=O)O)ccc12 | inactive | – |
| COc1cc(C=O)ccc1O | inactive | – |
| CCCCCCCC=O | inactive | – |
| COc1cc(-c2nc(NC(=O)c3cc4cc(C)cc(C)c4n3CC(=O)O)sc2CCC2CCCCC2)c(OC)cc1Cl | – | 5.76 µM (active) |
| CC1(C)CC(N=C=O)CC(C)(CN=C=O)C1 (stereo not given) | inactive | – |
| CNCc1cc(F)ccc1Oc1ccc(Cl)c(Cl)c1 | inactive | – |
| O=c1c(O)c(-c2ccc(O)c(O)c2)oc2cc(O)cc(O)c12 | inactive | – |
| O=C(N[C@@H](Cc1ccccc1)[C@@H](O)C(=O)N1C[C@@H](O)[C@@H](O)C1)c1cc2cc(Cl)ccc2[nH]1 | – | 11.9 µM (active) |
| CCCCCCCCCCO | inactive | – |
| CCCCC(CC)COC(=O)CC(C(=O)OCC(CC)CCCC)S(=O)(=O)O (stereo not given) | – | 15.8 µM (active) |
| NCCO | inactive | – |
| C[Si]1(C)O[Si](C)(C)O[Si](C)(C)O[Si](C)(C)O1 | inactive | – |
| Nc1ccc(S(=O)(=O)c2ccc(N)cc2)cc1 | – | 32.4 µM (active) |
| O=C(OCCCCCOC(=O)c1ccccc1)c1ccccc1 | – | 0.969 µM (active) |
| COCCOCCOC | – | 0.993 µM (active) |
| CCCCOC(=O)CCCCCCCCC(=O)OCCCC | inactive | – |
